{"source": "paper PMC4336329", "about": "(PLoS ONE, 2015)", "note": "In all, about 310,000 compounds went through this assay and about 2,200 (0.71%) showed an effect of 50% or more. Effects have a minus sign here. The entries come from a sample that favours strong results as a whole."}
{"target": "human ether-à-go-go-related gene (hERG) potassium channel (human, UniProt Q12809)", "sequence (Q12809 whole entry, looked up)": "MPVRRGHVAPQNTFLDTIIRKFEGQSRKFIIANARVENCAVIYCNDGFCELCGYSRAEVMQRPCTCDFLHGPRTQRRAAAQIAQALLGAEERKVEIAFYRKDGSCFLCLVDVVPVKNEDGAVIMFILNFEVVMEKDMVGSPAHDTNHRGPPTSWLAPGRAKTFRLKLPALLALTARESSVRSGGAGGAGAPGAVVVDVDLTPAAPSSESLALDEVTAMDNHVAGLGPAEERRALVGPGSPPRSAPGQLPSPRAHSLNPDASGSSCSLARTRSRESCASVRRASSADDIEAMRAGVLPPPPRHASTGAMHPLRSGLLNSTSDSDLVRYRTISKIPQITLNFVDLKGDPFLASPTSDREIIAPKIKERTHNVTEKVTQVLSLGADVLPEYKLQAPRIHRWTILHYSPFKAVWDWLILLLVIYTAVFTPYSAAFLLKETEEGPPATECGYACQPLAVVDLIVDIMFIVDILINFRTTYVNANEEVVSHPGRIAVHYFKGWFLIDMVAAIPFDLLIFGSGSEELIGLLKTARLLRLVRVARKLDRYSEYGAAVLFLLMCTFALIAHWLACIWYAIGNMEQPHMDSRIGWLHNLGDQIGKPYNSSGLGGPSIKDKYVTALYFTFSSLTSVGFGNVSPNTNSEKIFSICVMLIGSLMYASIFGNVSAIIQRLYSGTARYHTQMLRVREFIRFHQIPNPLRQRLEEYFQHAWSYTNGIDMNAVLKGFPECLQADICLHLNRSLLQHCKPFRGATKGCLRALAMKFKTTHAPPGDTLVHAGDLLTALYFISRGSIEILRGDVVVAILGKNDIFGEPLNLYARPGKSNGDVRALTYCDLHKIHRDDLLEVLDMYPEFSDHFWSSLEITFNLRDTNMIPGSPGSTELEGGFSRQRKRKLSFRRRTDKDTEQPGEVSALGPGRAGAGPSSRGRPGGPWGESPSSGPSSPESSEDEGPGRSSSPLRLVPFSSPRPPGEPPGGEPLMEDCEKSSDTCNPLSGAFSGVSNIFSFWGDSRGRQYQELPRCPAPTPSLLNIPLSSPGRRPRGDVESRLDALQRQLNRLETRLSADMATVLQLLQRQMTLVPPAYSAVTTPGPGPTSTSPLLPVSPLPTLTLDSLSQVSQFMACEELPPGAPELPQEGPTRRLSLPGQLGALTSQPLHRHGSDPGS", "experiment": "primary screen, population patch clamp on CHO cells stably expressing hERG; higher = less effect of the substance", "units": {"hERG current change (%, negative = inhibition) at 1uM": "%"}}
{"compound": "CCN1CCN(C(=O)C2CCN(Cc3nc(-c4cccc(Cl)c4)oc3C)CC2)CC1", "hERG current change (%, negative = inhibition) at 1uM": -21}
{"compound": "C=CCOc1ccccc1CN1CCC(Oc2cc(C(=O)NC3CC3)ccc2OC)CC1", "hERG current change (%, negative = inhibition) at 1uM": -66.6}
{"compound": "CCn1c(SCC(=O)Nc2ccc(C)cc2)nc2nc3c(cc2c1=O)COC(C)(C)C3", "hERG current change (%, negative = inhibition) at 1uM": -76.5}
{"compound": "COc1nnc(-c2ccc(C)c(S(N)(=O)=O)c2)c2ccccc12", "hERG current change (%, negative = inhibition) at 1uM": 3.63}
{"compound": "Cc1ccccc1N1CCN(S(=O)(=O)c2ccccc2)CC1", "hERG current change (%, negative = inhibition) at 1uM": 5.62}
{"compound": "COc1ccccc1C(=O)Nc1ccnn1C1CCN(Cc2csc(C(C)=O)c2)CC1", "hERG current change (%, negative = inhibition) at 1uM": -50.9}
{"compound": "O=C(CN1CCCCCC1)Nc1ccc(Br)cn1", "hERG current change (%, negative = inhibition) at 1uM": 3.88}
{"compound": "O=C(Nc1ccccc1F)N(CCCN1CCOCC1)Cc1cc2cc3c(cc2[nH]c1=O)OCCO3", "hERG current change (%, negative = inhibition) at 1uM": 9.36}
{"compound": "Cc1nc2sccn2c(=O)c1CCN1CCC(=C(c2ccc(F)cc2)c2ccc(F)cc2)CC1", "hERG current change (%, negative = inhibition) at 1uM": -65}
{"compound": "CCCCCCn1c(CN2CCN(Cc3ccccc3)CC2)nc2c1c(=O)n(C)c(=O)n2C", "hERG current change (%, negative = inhibition) at 1uM": -47.2}
{"compound": "O=c1c(=Nc2ccccc2O)c(=O)c2ccccc12", "hERG current change (%, negative = inhibition) at 1uM": 17.3}
{"compound": "O=[N+]([O-])c1ccc(N2CCN(C(=S)Nc3ccc(F)cc3)CC2)cc1", "hERG current change (%, negative = inhibition) at 1uM": -23.8}
{"compound": "CCN1CCc2nc3ccccc3c(C(=O)Nc3ccc(F)cc3)c2C1", "hERG current change (%, negative = inhibition) at 1uM": -81.6}
{"compound": "O=C(O)c1cccc(NC(=S)NC(=O)c2cncc(Br)c2)c1", "hERG current change (%, negative = inhibition) at 1uM": 8.81}
{"compound": "COc1ccc(/[N+]([O-])=C/c2ccoc2)cc1", "hERG current change (%, negative = inhibition) at 1uM": 14}
{"compound": "Cc1ccc(NC(=S)NCCN(C2CCCCC2)C2CCCC2)cc1", "hERG current change (%, negative = inhibition) at 1uM": -10.5}
{"compound": "COc1ccc(CN(C)S(=O)(=O)c2nnc(NC(=O)c3cccc(F)c3)s2)cc1OC", "hERG current change (%, negative = inhibition) at 1uM": 6.86}
{"compound": "Cc1ccnc(NS(=O)(=O)c2ccc(NS(=O)(=O)c3ccc(Br)cc3)cc2)n1", "hERG current change (%, negative = inhibition) at 1uM": 16.1}
{"compound": "CCNC(=S)NC1CC2CCCC(C1)N2Cc1ccc(C)cc1", "note": "(stereo not shown)", "hERG current change (%, negative = inhibition) at 1uM": -12.3}
{"compound": "O/N=C(\\COc1ccccc1O)c1ccccc1", "hERG current change (%, negative = inhibition) at 1uM": -0.796}
{"compound": "COc1ccc(S(=O)(=O)N2CCN(C/C=C/c3ccccc3)CC2)cc1F", "hERG current change (%, negative = inhibition) at 1uM": 8.5}
{"compound": "CCOc1ccc(NS(=O)(=O)c2ccc(SC)cc2)cc1", "hERG current change (%, negative = inhibition) at 1uM": 0.548}
{"compound": "Cc1nc(C)c(-c2ccccc2)c(=O)[nH]1", "hERG current change (%, negative = inhibition) at 1uM": 12.8}
{"compound": "OCCC1CN(Cc2cnc(-c3ccccc3)s2)CCN1Cc1ccccc1", "note": "(stereo not shown)", "hERG current change (%, negative = inhibition) at 1uM": 1.93}
{"compound": "CC(NC(=O)c1cccnc1)C(c1cccs1)N1CCN(C)CC1", "note": "(stereo not shown)", "hERG current change (%, negative = inhibition) at 1uM": 8.63}
{"compound": "Cc1ccc(N2C(=O)/C(=C/N3CCN(C(=O)c4ccco4)CC3)C(=O)NC2=S)cc1C", "hERG current change (%, negative = inhibition) at 1uM": 1.67}
{"compound": "CN(C)C=O.Cc1cccc(-n2nnnc2SCC(=O)N(CC(C)C)c2c(N)n(CC(C)C)c(=O)[nH]c2=O)c1", "hERG current change (%, negative = inhibition) at 1uM": 4.9}
{"compound": "COc1ccc(NC(=O)c2cc([N+](=O)[O-])ccc2NC(=O)CNCc2ccccn2)c(OC)c1", "hERG current change (%, negative = inhibition) at 1uM": 9.51}
{"compound": "CC(=O)Cc1ccccc1OCC(=O)O", "hERG current change (%, negative = inhibition) at 1uM": 18.9}
{"compound": "CC(C)CCN1CCN(CC#Cc2ccccc2)CC1CCO", "note": "(stereo not shown)", "hERG current change (%, negative = inhibition) at 1uM": 4.3}
{"compound": "COc1ccccc1Nc1nc(N)nc(CN2CC(C)CC(C)C2)n1", "note": "(stereo not shown)", "hERG current change (%, negative = inhibition) at 1uM": -70.8}
{"compound": "O=S(=O)(c1ccc(=S)[nH]c1)N1CCCCC1", "hERG current change (%, negative = inhibition) at 1uM": 16.8}
{"compound": "CCN(CC)S(=O)(=O)c1ccc(-n2cnc3cc(C)c(C)cc32)nc1", "hERG current change (%, negative = inhibition) at 1uM": 14.1}
{"compound": "Cn1c(CCN2CCCCC2)nc2cc(NS(=O)(=O)c3ccc(F)cc3)ccc21", "hERG current change (%, negative = inhibition) at 1uM": -57.5}
{"compound": "Cc1ccc(-c2nc(CS(=O)CC(=O)NCCN3CCCCCC3)c(C)o2)cc1", "note": "(stereo not shown)", "hERG current change (%, negative = inhibition) at 1uM": 15.5}
{"compound": "CCOC(=O)C1CCN(C/C=C/c2ccccc2[N+](=O)[O-])CC1", "hERG current change (%, negative = inhibition) at 1uM": -57}
{"compound": "Cc1cc(C)c2[nH]c3nc(SCC(=O)O)nnc3c2c1", "hERG current change (%, negative = inhibition) at 1uM": 16.7}
{"compound": "Cc1cc(Br)ccc1OCCOCCN1CCCC1.O=C(O)C(=O)O", "hERG current change (%, negative = inhibition) at 1uM": -9.41}
{"compound": "CCCN1CCC(=O)N([C@H](CO)c2ccccc2)CC1", "hERG current change (%, negative = inhibition) at 1uM": 9.74}
{"compound": "CCOC(=O)c1cccc(NC(=O)CCNS(=O)(=O)c2cc(Br)cnc2N)c1", "hERG current change (%, negative = inhibition) at 1uM": 14.4}
{"compound": "COc1ccc(C[C@@H]2CN3C(=NC[C@@H]3C)N2C[C@H](C)NC(=O)CCC2CCCCC2)cc1", "hERG current change (%, negative = inhibition) at 1uM": -20.8}
{"compound": "CCC(=O)OCC(=O)Nc1ccc([N+](=O)[O-])cc1OC", "hERG current change (%, negative = inhibition) at 1uM": 9.97}
{"compound": "CC(C)c1cc(N=NC(N)=O)cc(C(C)C)c1O", "hERG current change (%, negative = inhibition) at 1uM": 6.77}
